# This is a sample that favours compounds with a hit; in the whole collection about 0.24% have one here.
# NPYLR7 ag – activates Aedes aegypti NPYLR7 receptor. HEK293T NPYLR7/Galpha15, GCaMP6s calcium fluorescence. activation, % at 10 µM. 270,000 tested, 0.15% active. AID 1259423; in the data active = activation above about 40%;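 note: 0% = vehicle and 100% = reference agonist at the receptor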
# hcGAS lum – blocks human cGAS activity; 290,000 tested, 0.081% active; AID 1259398; Q8N884; recombinant h-cGAS, ATP depletion, Kinase-Glo luminescence; inhibition, % at 12.5 µM;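 note: 0% = vehicle reaction and 100% = reaction without DNA for no activity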
# Target sequence (Q8N884 whole entry, looked up): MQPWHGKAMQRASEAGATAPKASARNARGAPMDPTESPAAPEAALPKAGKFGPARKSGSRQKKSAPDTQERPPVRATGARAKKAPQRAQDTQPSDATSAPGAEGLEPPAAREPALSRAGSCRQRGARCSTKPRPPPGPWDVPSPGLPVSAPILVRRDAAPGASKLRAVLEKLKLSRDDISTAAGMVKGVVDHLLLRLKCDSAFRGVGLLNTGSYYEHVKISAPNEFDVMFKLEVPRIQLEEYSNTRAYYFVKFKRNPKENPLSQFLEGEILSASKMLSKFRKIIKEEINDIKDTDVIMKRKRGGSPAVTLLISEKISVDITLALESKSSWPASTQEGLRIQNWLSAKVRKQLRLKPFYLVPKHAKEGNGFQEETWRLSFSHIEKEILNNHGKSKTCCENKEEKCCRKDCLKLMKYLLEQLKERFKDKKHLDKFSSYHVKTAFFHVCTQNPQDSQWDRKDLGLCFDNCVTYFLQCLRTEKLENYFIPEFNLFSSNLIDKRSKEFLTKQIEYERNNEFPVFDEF
# mcGAS inh – inhibitors of mouse cGAS | Q8C6L5 | recombinant cGAS, Kinase-Glo ATP depletion luminescence | inhibition, % at 12.5 µM | 160,000 tested, 0.15% active | AID 1259399;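 note: 0% = negative control wells and 100% = reference inhibitor with no enzyme activity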
# An asterisk follows results filed as active; x = no result given. Cut-off read from the data, not from the text of the source, unless noted: active = inhibition above about 40%; inactive = the rest.
SMILES,NPYLR7 ag,hcGAS lum,mcGAS inh
CNC(=O)CSc1cn(CC(=O)N2CCCCCC2)c2ccccc12,-7,3,-3
Cc1oc(-c2cccc(NC(=O)CC(C)C)c2)nc1CNC(=O)Cc1cc(F)cc(F)c1,56*,-7,-8
COc1cccc2c1C(=O)c1ccccc1C2=O,-4,1,-3
CC(=O)Nc1nc(COC(=O)c2[nH]c(C)c(C(=O)OC(C)C)c2C)cs1,46*,-4,-8
COc1cc(OC)c(OC)cc1CO,4,-5,-9
COc1cc(C=C2COc3ccccc3C2=O)ccc1OCC#N,0,-5,38
CC(C)Cc1nc(N2CCN(C(=O)N(C)C)CC2)c2c(-c3cccc(Oc4ccccc4)c3)noc2n1,18,-1,-6
COc1ccc(CCNC(=O)c2ccc(-c3cc(-c4cccc(C(F)(F)F)c4)n[nH]3)cc2)cc1,-2,-11,-9
Cc1ccc2[nH]nc(C(=O)N3CCCC4(CCNC4)C3)c2c1 (configuration not stated),-1,-7,x
COc1cc(C=C(C#N)S(=O)(=O)c2cc(Br)ccc2Br)cc(OC)c1,10,-5,x
CC/C=C(/C)C(=O)NCC(C)(C)N1CCS(=O)CC1,8,-4,x
COc1ccc(OC)c(CCNc2nc3cnc(-c4cccc5ccccc45)cc3n2C)c1,59*,-6,-7
CCOC(=O)N1CCN(C(=O)CC(c2cccc(F)c2)c2c[nH]c3c(CC)cccc23)CC1 (configuration not stated),0,-2,-3
CC(=O)Nc1cccc(NC(=O)CSc2nc3c(-c4ccccc4)c(C)nn3c(=O)[nH]2)c1,5,28,-4
Cc1ccnc(SCc2cc(=O)c(OC(=O)Cc3cccc4ccccc34)co2)n1,14,6,60*
COc1ccc(C=C(C#N)C(=O)c2ccc(OC)cc2)cc1,1,3,38
O=C(CCc1ccccc1)N1CCCC(OCc2ccc(F)cc2)C1 (configuration not stated),2,-2,-4
COc1ccc(CN2CCN(Cc3cccn3-c3ncccn3)CC2CCO)c(C)c1C (configuration not stated),49*,-6,-9
O=C1N(c2ccccc2)C(c2ccco2)C1(F)F (configuration not stated),13,0,x
Cc1cccc(C(=O)N2CCC(C(NC(=O)c3ccc(F)cc3)C(=O)N3CCOCC3)CC2)c1 (configuration not stated),4,-7,-4
CCN(CC)c1ccc2cc(C(N)=O)c(=NCc3ccccc3)oc2c1,-3,1,x
COc1ccc(NC[C@@H]2C=C(C)[C@H](Cc3nnc(C)o3)C[C@H]2C(C)C)cn1,55*,-5,-6
O=C(C1CC=CCC1)N1CCc2onc(-c3ccc(C(F)(F)F)cc3)c2C1 (configuration not stated),11,-7,-17
Nc1c(S(=O)(=O)O)cc2c3c(cccc13)C(=O)N(CCO)C2=O,93*,-8,-1
Cc1ccc(-c2nc3nc(N)n(C)c(=O)c3[nH]c2=O)cc1,136*,-6,-8
COc1cc(/C=C2\C(=O)N(c3ccc(Cl)c(C(=O)O)c3)N=C2C)cc([N+](=O)[O-])c1O,3,-3,26
O=C(NCC1(c2ccccc2)CC1)Nc1ccc2c(c1)C(=O)NC2=O,6,-11,-14
CCCC(=O)Nc1ccc(N2CCc3ccccc3C2)c(C(=O)NCCc2ccccc2)c1,19,-5,-5

# Source: PubChem BioAssay
